Screening data from PubChem.
Shown is part of a subset that was picked to be rich in hits.
LmPK inh = inhibitors of Leishmania mexicana pyruvate kinase. Potency, µM (doses to about 57.5 µM), for inactives: at the top dose activity change, negative = inhibition, actives largely listed as inhibitors. purified LmPK, Kinase-Glo ATP luminescence, 1 h. hit rate 0.37% among 290,000. Q27686; note: potency is the fitted concentration of half-maximal effect; % is set by controls: 0 for no effect and ±100 for the full control effect
Target sequence (Q27686 whole entry, looked up): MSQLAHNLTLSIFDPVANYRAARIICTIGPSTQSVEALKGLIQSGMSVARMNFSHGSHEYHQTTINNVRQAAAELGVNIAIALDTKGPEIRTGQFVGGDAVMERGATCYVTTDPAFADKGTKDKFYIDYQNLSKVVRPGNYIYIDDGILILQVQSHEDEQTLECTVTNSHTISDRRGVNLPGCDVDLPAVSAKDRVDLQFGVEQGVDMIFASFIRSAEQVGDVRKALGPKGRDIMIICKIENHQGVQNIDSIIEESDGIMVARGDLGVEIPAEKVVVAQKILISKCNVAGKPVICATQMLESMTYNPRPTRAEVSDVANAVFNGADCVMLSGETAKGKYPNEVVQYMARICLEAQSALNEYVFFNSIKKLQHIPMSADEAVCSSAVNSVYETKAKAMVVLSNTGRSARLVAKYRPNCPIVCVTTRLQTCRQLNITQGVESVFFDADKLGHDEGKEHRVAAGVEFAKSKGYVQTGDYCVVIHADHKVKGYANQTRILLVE
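In 50 mM imidazole pH 7.2 with 7 mM MgCl2, LmPK (0.1 nM) turned over PEP (0.5 mM) and ADP (0.1 mM) for 1 h at room temperature. Luciferase read-out of ATP.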
Sm TGR block = blocks Schistosoma mansoni thioredoxin glutathione reductase. Q962Y6. purified TGR, DTNB reduction, TNB absorbance 405 nm. Potency, µM (top dose mostly 114 µM), without a hit: at the highest dose activity change, negative = inhibition, actives largely listed as inhibitors. hit rate 3% among 360,000; note: potency is the fitted concentration of half-maximal effect; % is set by controls: 0 for no effect and ±100 for the full control effect; nearly all actives have a fitted effect of over 60% in size
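TGR 20 nM + NADPH 100 uM (dispensed conc.), cpd preinc 15 min RT; start with NADPH (500 uM addition) then DTNB (15 mM addition). Kinetic TNB absorbance, 405 nm filter. Four-parameter Hill fit across titration.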
Cycloheximide cs = affects cycloheximide protein synthesis inhibition readout, counter-screen; cell reporter, cycloheximide protein synthesis inhibition counterscreen; max response, %; hit rate 12% among 300,000; in the data active = max response mostly above about 13%, no sharp cut-off; inactive = mostly below about 14%; note: read at 38.3 µM for the half of the compounds with a filed dose; 0% is about no effect
TbPYK inhibitor = T. brucei pyruvate kinase inhibition. hit rate 0.12% among 410,000. Potency, µM (doses to about 76.8 µM), for inactives: at the highest dose activity, negative = inhibition, usual class: inhibitors. TbPYK enzyme, Kinase-Glo Plus ATP luminescence, 45 min. Q57TT1; note: potency is the fitted concentration of half-maximal effect; % is set by controls: 0 for no effect and ±100 for the full control effect; nearly all actives have a fitted effect of over 50% in size
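Readout: single end-point luminescence (Kinase-Glo Plus, 10 min). Reaction conditions were TbPYK/substrate plus 130 uM ADP, 45 min at RT, pH 7.2 TEA buffer. No-enzyme wells served as controls, and data were normalized before concentration-response fitting.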
Shiga toxin inh = inhibitors of Shiga toxin in Vero cells | Vero cells, Shiga toxin protein synthesis inhibition reporter | inhibition, % at 38.7 µM | hit rate 9.2% among 290,000; in the data active = inhibition mostly above about 28%, no sharp cut-off; inactive = mostly below about 43%; note: 0% is about no effect
FBPA Giardia inh = Giardia lamblia aldolase inhibition. AID 2451. purified Giardia FBPA. Potency, µM (highest dose often 59.6 µM), for the others: at the highest dose activity, negative = inhibition, hits mostly inhibitors. hit rate 0.71% among 290,000. A8B2U2; note: potency is the fitted concentration of half-maximal effect; % is set by controls: 0 for no effect and ±100 for the full control effect; nearly all actives have a fitted effect of over 55% in size
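40 nM FBPA preincubated 10 min at RT with compound (up to 57.5 uM final), then substrate plus GAPDH/TPI/NAD/arsenate coupling and diaphorase/resazurin added. Fluorescence read after 20 min at RT, 525/598 nm.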
Active calls of the source: *; ? = inconclusive; nt = not tested or not shown. Unless noted, calls come from the whole dose curve; as a rule, active = well fitted curve in the direction sought with a large enough effect; inconclusive = small, poorly fitted or top-dose-only effect, or another doubt; inactive = no such curve, though single readings can be large; an effect the other way counts as inactive or inconclusive.

SMILES | LmPK inh | Sm TGR block | Cycloheximide cs | TbPYK inhibitor | Shiga toxin inh | FBPA Giardia inh
O=c1c(-c2ccccc2)nc2cnc(N3CCOCC3)nc2n1Cc1cccs1 | nt | nt | nt | nt | nt | 8%
Cc1c(/C=N/Nc2nc3ccccc3[nH]2)c2ccccc2n1C | 3% | -5% | 24* | -1% | 76* | -21%
O=C(N/N=C/C(Br)=C/c1ccccc1)c1cccs1 | -3% | -20% | 63* | -9% | 123* | -6%
O=Cc1ccc(OCc2nnc(-c3ccccc3Br)o2)cc1 | 4% | 3% | 21 | -2% | 57* | 2%
COC(=O)C(CC(=O)c1ccc(C)cc1)n1nc(C)cc1C (configuration not stated) | 0% | 13µM* | -1 | -3% | -2 | -3%
COc1cc(C(CCN2CCCC2)c2c(OC)cc(OC)c3c2OC(=O)CC3c2ccc(N(C)C)cc2)cc(OC)c1OC (configuration not stated) | nt | nt | -5 | nt | -10 | -5%
Cc1ccc(N2CC(NC(=O)C3CC3)CC2=O)cc1C (configuration not stated) | nt | 8% | nt | -1% | nt | nt
C=CCn1cc(/C=N\NC(=O)c2cc3c(ccc4ccccc43)o2)c2ccccc21 | -8% | 0% | -4 | -3% | 15 | -28%
COc1cc(C2=NOC(C(=O)Nc3ccc(C(C)=O)cc3)C2)cc(OC)c1OC (configuration not stated) | 3% | 8% | 29* | -6% | 81* | 6%
Cn1c(=NC(=O)CCl)sc2ccccc21 | -5% | 25µM* | 28* | 2% | 46 | nt
CN(C)CCC(=O)c1ccc2c(c1)OCO2 | 1% | 0.63µM* | 24* | -12% | 13 | -2%
Cc1cc(NC(=O)Cc2ccsc2)ccc1Br | 2% | -33% | 33* | -5% | 69* | -3%
COc1ccccc1NC(=O)Cn1c(=O)n(Cc2ccco2)c(=O)c2oc3ccccc3c21 | nt | -6% | nt | -2% | nt | nt
O=C1CCCC(O)=C1N=Nc1ccc(Cl)c(Cl)c1 | -8% | -17% | 23* | -1% | 15 | -8%
CCCc1cnc(N2CCN(C(=O)c3ccc(F)cc3)CC2)nc1 | 2% | 12% | 4 | 4% | 30 | 2%
Cc1ccc(S(=O)(=O)N(C)CC(=O)OCC(=O)NC(=O)Nc2ccc3c(c2)OCCO3)cc1 | 0% | 10% | 55* | 9% | 68* | -3%
COc1cc(Cl)c(C)cc1NC(=O)Cn1cnc2sc(C)c(S(=O)(=O)N3CCCCC3)c2c1=O | nt | -3% | nt | 4% | nt | nt
Cc1cc(C(=O)CSc2nnnn2-c2ccccc2)c(C)n1CCc1ccccc1 | 2% | -11% | -2 | -4% | -11 | 2%
COc1ccc(-c2cc(C(=O)NNC(=S)NC(=O)c3c(-c4ccccc4)noc3C)[nH]n2)cc1 | -1% | 3% | 19* | -6% | 106* | 17%
CN1CCC(=NNC(=O)c2ccco2)CC1 | 6% | -20% | 67* | -8% | 79* | -5%
COc1ccccc1NC(=O)CSc1ncc2c(n1)-c1ccccc1N(Cc1ccccc1C)S2(=O)=O | nt | 15% | nt | -7% | nt | nt
Cc1nn(Cc2ccccc2Cl)c(Cl)c1C(=O)OCC(=O)NCc1ccco1 | 2% | -26% | 11* | -3% | 10 | 6%
O=C(NNC1CC(=O)N(c2ccccc2)C1=O)c1cccnc1 (configuration not stated) | -1% | 1% | -1 | -2% | -3 | -1%
CCOC(=O)c1cc(C(=O)Nc2ccc(C)c(F)c2)nn1C | -8% | 1% | 44* | 2% | 62* | 2%
COc1ccc2c(c1)c1c(c(=O)n(-c3cc(Cl)ccc3C)c(=O)n1CC(=O)N1CCCC1)n2C | nt | 4% | nt | -12% | nt | nt
SMILES | LmPK inh | Sm TGR block | Cycloheximide cs | TbPYK inhibitor | Shiga toxin inh | FBPA Giardia inh
COc1ccc2nc(NC(=O)CN(C)S(=O)(=O)c3cccs3)sc2c1 | -2% | 1% | 23* | 2% | 58* | -3%
Nc1ccc(Nc2ccccc2)c(Cl)c1 | 1% | 11µM* | 27* | -1% | 52* | -2%
CCCCOc1ccc(C(=O)N(Cc2ccc(C(C)C)cc2)C2CCS(=O)(=O)C2)cc1 (configuration not stated) | nt | -2% | nt | 0% | nt | nt
O=C(NCc1ccccc1F)C(=O)NCC(c1cccs1)S(=O)(=O)c1cccs1 (configuration not stated) | nt | ? | nt | -11% | nt | nt
CC(=O)c1sc2nsc(SCCN3CCCCC3)c2c1N | -3% | -19% | 29* | -14% | 43 | -4%
CCOC(=O)C1CCN(Cc2oc(CO)cc(=O)c2O)CC1 | -10% | -1% | 15 | -1% | 33* | ?
Cc1ccc(S(=O)(=O)NCC(=O)NCC(=O)NCCc2ccc(Cl)cc2)cc1C | nt | nt | nt | -7% | nt | nt
CC1(C)CC(=O)c2sc(N3CCCCC3)nc2C1 | -2% | 2% | 29* | 1% | 92* | -1%
C=CCN1CC(C(=O)N(CCCN(C)C)C(=O)NCC)CC2c3cccc4[nH]cc(c34)CC21 (configuration not stated) | nt | nt | 12 | -8% | -3 | 7%
O=[N+]([O-])c1cc(/C=N/O)ccc1Oc1ccccc1Cl | -4% | nt | 53* | 3% | 50* | -4%
